Reference: ChEMBL document CHEMBL1201862, “PubChem BioAssay data set” (2004)
In all, about 56,000 sequences went through this assay and about 4,300 (7.7%) were called active. Rule as the data show it: active = GI50 up to about 1.1 µM and inactive = higher. A selection follows. Measured potencies and affinities stand elsewhere.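 Where inhibition never reached the appropriate level, the endpoint shown equals the highest concentration tested. Otherwise, values were interpolated linearly from a five-concentration, 48-hour dose response in 96-well plates. At the GI50, growth is halved.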

Each substance was assayed on OVCAR-3 (assay: NCI tumour cell line growth inhibition, 48 h).

Substance	GI50 [µM]
[Bis(aminomethyl)dimethylsilane]dichloroplatinum (II), CHEMBL2146201	30.5
[Bis(aminomethyl)pentamethylenesilane]dichloropaltinum(II), CHEMBL2146202	6.5
[Bis(aminomethyl)dimethylsilane]tetrachloroplatinum(IV), CHEMBL2146190	7.29
cis-Bis[[(trimethylsilyl)methyl]amino]tetrachloroplatinum(IV), CHEMBL2146191	2.99
[Bis(aminomethyl)pentamethylenesilane]tetrachloropaltinum(IV), CHEMBL2146204	4.56
[Bis(aminomethyl)tetramethylenesilane]dichloropaltinum(II), CHEMBL2146205	32.5
[Bis(aminomethyl)tetramethylenesilane]tetrachloropaltinum(IV), CHEMBL2146189	13.1
CISPLATIN, CHEMBL11359	2.67
[Bis(aminomethyl)diethylsilane]tetrachloroplatinum(IV), CHEMBL2146203	6.11
[Bis(aminomethyl)ethylmethylsilane]tetrachloroplatinum(IV), CHEMBL2146192	4.43
mu-(1,7-nanodiamine-N,N')bis-(cis-aminedichloroplatimum (II)), CHEMBL2146215	29
